# Results reported in PubChem BioAssay AID2662 (National Center for Advancing Translational Sciences (NCATS), 2010).
# About 110 (0.038%) of roughly 290,000 compounds were called active. Inconclusive results (about 3%) are left out. This is one part of a sample in which actives are shown more often than they occur. Calls come from the whole dose curve; as a rule, active = well fitted inhibition curve with a large enough effect in the polarisation, with a control signal flat (not every such curve was filed as active); inconclusive = small, poorly fitted or top-dose-only effect, or effect the other way, or a change in a side signal; inactive = no such curve, though single readings can be large or run the other way; the % refers to the polarisation.
# Molecular target: Histone-lysine N-methyltransferase 2A (Homo sapiens) (UniProt Q03164)
# Sequence (Q03164 whole entry, looked up, the tested form may be a part): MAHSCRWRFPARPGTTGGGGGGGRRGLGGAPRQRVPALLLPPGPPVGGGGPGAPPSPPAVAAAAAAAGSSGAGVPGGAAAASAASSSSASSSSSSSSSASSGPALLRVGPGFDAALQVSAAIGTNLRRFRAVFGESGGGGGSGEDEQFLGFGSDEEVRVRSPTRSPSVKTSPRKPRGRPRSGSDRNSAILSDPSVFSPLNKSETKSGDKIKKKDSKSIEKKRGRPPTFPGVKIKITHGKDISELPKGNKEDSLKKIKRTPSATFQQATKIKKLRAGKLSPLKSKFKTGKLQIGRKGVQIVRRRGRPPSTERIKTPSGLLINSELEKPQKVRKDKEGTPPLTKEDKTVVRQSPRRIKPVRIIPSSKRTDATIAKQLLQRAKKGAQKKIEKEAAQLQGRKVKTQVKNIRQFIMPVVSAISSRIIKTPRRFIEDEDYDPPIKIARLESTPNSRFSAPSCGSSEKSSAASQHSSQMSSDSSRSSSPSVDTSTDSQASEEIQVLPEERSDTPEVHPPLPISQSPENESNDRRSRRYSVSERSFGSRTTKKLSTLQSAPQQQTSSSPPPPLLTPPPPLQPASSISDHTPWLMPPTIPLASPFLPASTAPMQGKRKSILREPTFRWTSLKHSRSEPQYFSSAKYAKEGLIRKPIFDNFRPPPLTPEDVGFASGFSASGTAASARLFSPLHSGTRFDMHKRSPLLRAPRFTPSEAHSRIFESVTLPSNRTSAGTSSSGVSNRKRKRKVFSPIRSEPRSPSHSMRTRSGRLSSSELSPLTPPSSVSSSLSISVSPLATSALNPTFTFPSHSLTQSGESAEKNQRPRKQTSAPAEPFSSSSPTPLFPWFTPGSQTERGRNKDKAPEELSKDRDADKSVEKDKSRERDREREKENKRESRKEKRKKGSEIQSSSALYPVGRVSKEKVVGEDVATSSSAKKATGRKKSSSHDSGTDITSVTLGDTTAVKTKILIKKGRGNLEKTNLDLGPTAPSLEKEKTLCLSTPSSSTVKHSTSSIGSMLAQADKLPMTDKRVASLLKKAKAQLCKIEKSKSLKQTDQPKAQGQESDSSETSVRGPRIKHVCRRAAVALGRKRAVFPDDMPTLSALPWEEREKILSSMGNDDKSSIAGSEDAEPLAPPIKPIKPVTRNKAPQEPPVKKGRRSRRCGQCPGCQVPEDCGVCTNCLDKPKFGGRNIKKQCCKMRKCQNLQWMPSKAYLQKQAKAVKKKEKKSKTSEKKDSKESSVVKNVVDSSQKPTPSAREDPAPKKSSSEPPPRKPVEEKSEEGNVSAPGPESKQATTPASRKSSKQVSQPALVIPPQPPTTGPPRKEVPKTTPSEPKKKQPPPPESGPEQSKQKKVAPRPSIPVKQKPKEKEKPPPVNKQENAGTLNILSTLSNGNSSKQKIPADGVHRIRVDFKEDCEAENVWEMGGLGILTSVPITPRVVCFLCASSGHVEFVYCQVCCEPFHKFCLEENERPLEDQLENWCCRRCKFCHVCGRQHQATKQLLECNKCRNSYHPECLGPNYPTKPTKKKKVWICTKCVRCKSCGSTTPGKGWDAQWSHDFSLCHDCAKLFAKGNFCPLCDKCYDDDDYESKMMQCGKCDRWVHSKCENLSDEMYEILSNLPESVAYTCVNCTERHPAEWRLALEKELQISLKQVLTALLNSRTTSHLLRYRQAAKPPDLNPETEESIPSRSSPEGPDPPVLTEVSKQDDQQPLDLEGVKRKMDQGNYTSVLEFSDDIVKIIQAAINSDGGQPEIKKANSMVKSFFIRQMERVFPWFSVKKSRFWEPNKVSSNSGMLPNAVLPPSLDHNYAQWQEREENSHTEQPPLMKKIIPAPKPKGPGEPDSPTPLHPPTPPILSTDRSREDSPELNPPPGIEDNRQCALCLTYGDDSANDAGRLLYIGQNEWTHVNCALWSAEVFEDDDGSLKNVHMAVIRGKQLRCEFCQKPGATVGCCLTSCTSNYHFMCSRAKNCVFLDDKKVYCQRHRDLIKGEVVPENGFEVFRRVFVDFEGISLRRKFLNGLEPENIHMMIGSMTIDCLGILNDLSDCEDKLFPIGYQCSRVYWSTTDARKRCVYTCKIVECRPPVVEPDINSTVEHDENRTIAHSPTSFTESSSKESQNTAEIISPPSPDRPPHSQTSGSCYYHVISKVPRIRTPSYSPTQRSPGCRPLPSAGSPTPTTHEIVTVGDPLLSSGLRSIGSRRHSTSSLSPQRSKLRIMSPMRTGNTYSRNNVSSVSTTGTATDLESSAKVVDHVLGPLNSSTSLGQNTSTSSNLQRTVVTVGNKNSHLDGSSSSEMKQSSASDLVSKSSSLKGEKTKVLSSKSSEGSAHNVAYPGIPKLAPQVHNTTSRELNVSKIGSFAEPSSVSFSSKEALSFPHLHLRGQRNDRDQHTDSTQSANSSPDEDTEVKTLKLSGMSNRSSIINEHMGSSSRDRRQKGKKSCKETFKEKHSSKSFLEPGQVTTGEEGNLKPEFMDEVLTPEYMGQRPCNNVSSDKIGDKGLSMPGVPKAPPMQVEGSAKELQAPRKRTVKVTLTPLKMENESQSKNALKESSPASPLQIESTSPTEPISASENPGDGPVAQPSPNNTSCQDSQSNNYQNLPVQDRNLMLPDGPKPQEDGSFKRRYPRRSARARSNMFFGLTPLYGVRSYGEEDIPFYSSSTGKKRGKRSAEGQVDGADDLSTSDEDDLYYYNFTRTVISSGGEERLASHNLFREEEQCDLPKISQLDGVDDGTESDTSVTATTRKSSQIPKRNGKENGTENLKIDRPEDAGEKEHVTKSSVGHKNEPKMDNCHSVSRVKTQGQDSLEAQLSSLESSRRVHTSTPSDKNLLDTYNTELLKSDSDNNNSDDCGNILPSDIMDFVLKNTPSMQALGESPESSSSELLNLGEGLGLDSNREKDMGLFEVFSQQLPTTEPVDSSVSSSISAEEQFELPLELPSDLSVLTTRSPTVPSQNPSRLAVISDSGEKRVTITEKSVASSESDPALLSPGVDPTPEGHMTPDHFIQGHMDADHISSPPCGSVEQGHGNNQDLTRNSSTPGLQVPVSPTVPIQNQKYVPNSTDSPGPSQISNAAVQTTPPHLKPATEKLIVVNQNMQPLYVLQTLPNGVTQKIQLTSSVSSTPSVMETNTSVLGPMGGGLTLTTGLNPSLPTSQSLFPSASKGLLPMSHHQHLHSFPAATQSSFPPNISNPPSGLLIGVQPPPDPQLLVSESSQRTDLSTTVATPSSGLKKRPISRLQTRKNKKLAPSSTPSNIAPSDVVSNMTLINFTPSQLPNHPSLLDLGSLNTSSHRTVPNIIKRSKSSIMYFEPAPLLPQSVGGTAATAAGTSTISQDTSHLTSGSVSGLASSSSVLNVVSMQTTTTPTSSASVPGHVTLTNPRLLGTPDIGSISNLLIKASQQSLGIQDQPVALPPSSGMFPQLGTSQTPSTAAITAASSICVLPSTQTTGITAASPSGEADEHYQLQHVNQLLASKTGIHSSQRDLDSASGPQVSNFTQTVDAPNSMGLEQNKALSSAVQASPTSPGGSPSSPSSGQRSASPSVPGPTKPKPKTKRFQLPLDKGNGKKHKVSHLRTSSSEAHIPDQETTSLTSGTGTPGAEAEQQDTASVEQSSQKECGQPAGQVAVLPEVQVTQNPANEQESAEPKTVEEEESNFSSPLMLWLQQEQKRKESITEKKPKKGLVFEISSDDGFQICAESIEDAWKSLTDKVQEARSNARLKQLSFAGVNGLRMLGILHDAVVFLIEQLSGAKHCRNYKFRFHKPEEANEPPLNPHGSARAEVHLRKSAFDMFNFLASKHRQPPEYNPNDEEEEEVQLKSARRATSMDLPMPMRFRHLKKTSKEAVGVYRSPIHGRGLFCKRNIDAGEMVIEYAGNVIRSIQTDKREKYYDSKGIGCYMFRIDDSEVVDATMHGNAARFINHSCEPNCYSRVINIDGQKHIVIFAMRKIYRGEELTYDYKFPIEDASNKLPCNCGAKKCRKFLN
# Assay: qHTS Fluorescence Polarization Assay for Inhibitors of MLL CXXC domain - DNA interaction
# Details: MLL-CXXC / FITC-HOXA9 DNA fluorescence polarization; series mostly up to 115 µM; activity change, negative = inhibition: at the top concentration
# Summary of the method: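 Fluorescence polarization: 7 uM MLL-CXXC (stock) preincubated 5 min with compounds, then 50 nM fluorescein-HOX-A9 DNA (stock) added; 30 min ambient. Buffer 50 mM Tris-HCl pH 7.5, 50 mM NaCl, 1 mM DTT, 0.05% BSA.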
# Potency is the fitted concentration of half-maximal effect.
Structure (SMILES),"activity change, negative = inhibition",Potency
CC(C)CNC(=O)C(=O)NCC(c1ccc2c(c1)OCO2)N1CCOCC1 (stereo unspecified),-11.6% (inactive),
COc1cc(C)c(C)cc1S(=O)(=O)N1CCCc2ccccc21,1.1% (inactive),
O=C(NCc1ccccc1)C(c1ccccc1)N(C(=O)c1csnn1)c1ccc(F)cc1 (stereo unspecified),21.8% (inactive),
Clc1ccc(C(Cn2ccnc2)OCc2ccsc2Cl)c(Cl)c1 (stereo unspecified),0.809% (inactive),
COc1ccc(-c2cc(=O)oc3cc(OCC(=O)N(C)C4CCS(=O)(=O)C4)ccc23)cc1 (stereo unspecified),0.391% (inactive),
COc1ccc(-c2cc(=O)oc3cc(OC(C)C(=O)Nc4ccc(CN5CCOCC5)cc4)ccc23)cc1 (stereo unspecified),16.7% (inactive),
Cc1cc(C)cc(OCC(=O)Nc2cc(NC(=O)COc3cc(C)cc(C)c3)cc(C(=O)O)c2)c1,-18.7% (inactive),
Cc1cc(C)n2nc(CNS(=O)(=O)c3c(F)c(F)c(F)c(F)c3F)nc2n1,7.15% (inactive),
COc1ccc(CNS(=O)(=O)c2ccc(NC(=O)N3CCCCC3)cc2)cc1,-3.43% (inactive),
CC(C)=CCN1CCN(Cc2cc3ccccc3[nH]2)CC1CCO (stereo unspecified),2.45% (inactive),
O=S(=O)(NC1CCCCC1N1CCN(c2ccccc2F)CC1)c1ccccc1 (stereo unspecified),-0.732% (inactive),
O=C(CN1CCC(NC(=O)C2CC2)CC1)Nc1ccccc1[N+](=O)[O-],2.95% (inactive),
CCOc1ccccc1NC(=O)C1CCCN(S(=O)(=O)c2ccccc2)C1 (stereo unspecified),0.776% (inactive),
O=C(N/N=C/c1cccnc1)c1ccc(NC(=O)c2ccc(F)cc2)cc1,-6.31% (inactive),
O=C1NN(c2ccccc2)C(=O)/C1=C/c1ccc(-c2cccc(C(=O)O)c2)o1,,20 µM (active)
O=C(NCCCNC(=O)c1ccccc1Cl)c1cnccn1,1.34% (inactive),
O=C(COc1ccc(Cl)cc1)Nc1ccc2c(c1)OCO2,-10.7% (inactive),
O=C(CCn1nnc2ccccc21)OCC(=O)c1ccc([N+](=O)[O-])cc1,-0.286% (inactive),
O=C1C2CCCN2C(=O)N1CCCCN1CCN(c2cccc(C(F)(F)F)c2)CC1 (stereo unspecified),-0.642% (inactive),
CCOC(CNC(=O)C(=O)NCC(c1ccco1)N1CCN(c2ccc(OC)cc2)CC1)OCC (stereo unspecified),-8.29% (inactive),
O=C(CCS(=O)(=O)c1ccc2c(c1)NC(=O)CS2)NCc1ccccc1Cl,3.07% (inactive),
O=C(NCCCN1CCCCC1)C1CC(=O)N(CCc2ccccc2)C1 (stereo unspecified),3.45% (inactive),
CCOC(=O)[C@@H]1[C@H]2COc3ccc(Br)cc3[C@H]2N2C(=O)N(c3ccc(Cl)cc3)C(=O)[C@@]12C,-3.58% (inactive),
O=C(Cc1ccc(Cl)cc1)NC(=S)Nc1ccccc1O,15% (inactive),
Cc1ccc(CN(C)Cc2cc(=O)oc3cc(C)c(Cl)cc23)cc1,15.9% (inactive),
COc1cccc(N(CC(=O)NC2CCCC2)C(=O)Cn2nnc(-c3ccc(C)o3)n2)c1,25.6% (inactive),

Structure (SMILES),"activity change, negative = inhibition",Potency
O=C(NCCc1ccccn1)c1nc(Cn2cc([N+](=O)[O-])cn2)no1,0.842% (inactive),
S=C(Nc1ccc(Cl)cc1Cl)N1CCCC1,8.17% (inactive),
O=C(c1cccc(Br)c1)N1CCN(C2=NS(=O)(=O)c3ccccc32)CC1,0.198% (inactive),
CC(C)c1ccc(C2C(C(=O)c3ccco3)=C(O)C(=O)N2CC2CCCO2)cc1 (stereo unspecified),6.78% (inactive),
Cc1c(S(=O)(=O)N2CC(C)CC(C)C2)c(=O)n(C)c(=O)n1C (stereo unspecified),17.4% (inactive),
CCCc1nnc(NC(=O)CCC(=O)N2CCN(S(=O)(=O)c3ccc(OC)cc3)CC2)s1,-3.18% (inactive),
COCC1CCN(C(=O)C2CCC(=O)N(CC3CCCCC3)C2)CC1 (stereo unspecified),22.3% (inactive),
CC(=O)NC(Cc1c[nH]c2ccccc12)C(=O)NCCc1ccccc1 (stereo unspecified),4.26% (inactive),
O=C(CCS(=O)(=O)c1ccccc1)NC1CCCC1,-6.29% (inactive),
Cc1nn(C(C)(C)C)c(OC(=O)CC(C)C)c1S(=O)(=O)c1ccccc1,-2.57% (inactive),
Cc1ccc(NS(=O)(=O)c2ccc(-c3coc(C)n3)cc2)c(C)c1,-1.43% (inactive),
O=c1[nH]cnc(O)c1C(c1ccc(F)cc1)c1c(O)nc[nH]c1=O,-8.5% (inactive),
C/C(=N\NC(=O)c1ccoc1C)c1ccccc1O,21.1% (inactive),
CSc1ccccc1OCc1cc(C(=O)N2C[C@H]3CC[C@H]2C3)no1,4.47% (inactive),
COc1ccc(CN2CCCC(N3CCc4ccccc4C3)C2)c(O)c1 (stereo unspecified),-1.21% (inactive),
COc1ccc(C(=O)NC(C)CCc2ccccc2)c(OC)c1 (stereo unspecified),-5.8% (inactive),
NC(=O)c1cc(S(=O)(=O)N2CCCC2)ccc1OCc1ccc(F)cc1,13.4% (inactive),
O=C(Nc1cccc(-n2cnnn2)c1)c1cccnc1,2.3% (inactive),
COc1cccc(CN(C)CC2CCCN(CCc3ccc(Cl)cc3)C2)c1OC (stereo unspecified),-12.2% (inactive),
CN1C(=O)[C@H]2[C@@H](C3CC3)N3C(=O)CN(Cc4ccccc4)C(=O)[C@@]3(C)[C@H]2C1=O,-2.11% (inactive),
CCC1CCCCN1C(=S)Nc1ccc(S(=O)(=O)Nc2ncccn2)cc1 (stereo unspecified),11% (inactive),
COCCC(=O)N1CCC(Oc2ccc(C(=O)NCc3ccon3)cc2)CC1,-13.7% (inactive),
O=C(O)c1ccc(S(=O)(=O)N2CCOCC2)o1,1.09% (inactive),
Cc1cc(N=Nc2ccc3ccccc3c2)ccc1O,-3.97% (inactive),
COc1ccc(OCCn2ccnc2C)cc1,-0.496% (inactive),
Cc1cccc(N(C)C(=O)CN2C(=O)COc3ccc(S(=O)(=O)N4CCCCCC4)cc32)c1,-1.72% (inactive),

Structure (SMILES),"activity change, negative = inhibition",Potency
CC(=O)N[C@@H](C)C(=O)N1CCC(n2nccc2NC(=O)CCCc2ccccc2)CC1,4.89% (inactive),
C=C1C(=CC=C2CCC[C@@]3(C)[C@@H]2CC[C@H]3[C@H](C)CCCC(C)C)C[C@@H](O)C[C@@H]1O,-2.06% (inactive),
O=C(c1cc2ccccc2o1)N1CCN(c2cccc(C(F)(F)F)c2)CC1,13.8% (inactive),
Cc1ccc(S(=O)(=O)NCCCn2ccnc2)cc1C(=O)NC(C)C,-5.36% (inactive),
Cc1cccc(NS(=O)(=O)c2ccc([N+](=O)[O-])cc2)n1,0.441% (inactive),
O=C(Nc1nnc(S(=O)(=O)N2CCCCCC2)s1)c1cccc(Br)c1,-14.9% (inactive),
COc1ccc(N(CC(=O)Nc2cc(OC)cc(OC)c2)S(=O)(=O)c2c(C)n[nH]c2C)cc1,-2.83% (inactive),
O=CN1CCN(C(=O)c2ccc(Br)o2)CC1,6.07% (inactive),
COc1ccc(NS(=O)(=O)c2cc(C(=O)Nc3ccccc3C(=O)O)ccc2C)cc1,-16.7% (inactive),
O=S1(=O)CCO[C@H]2Cc3ccccc3[C@H]2N1Cc1ccccc1,-1.12% (inactive),
CCn1nc(C)c(CNC(=O)C2CCC(=O)N(Cc3cccc(F)c3)C2)c1C (stereo unspecified),0.542% (inactive),
COc1ccc2cc(S(=O)(=O)Nc3ccccn3)ccc2c1,0.793% (inactive),
CC(C)(O)c1ccccc1CC[C@H](SCC1(CC(=O)O)CC1)c1cccc(/C=C/c2ccc3ccc(Cl)cc3n2)c1,-8.6% (inactive),
Cc1ccc(NC(=O)CSc2nn3c(=O)c(C)nnc3s2)cc1Cl,4.2% (inactive),
C[C@H](NC(=O)C1CC(=O)N(c2ccc3c(c2)OCCO3)C1)C(=O)N1CCC(C(=O)O)CC1 (stereo partly specified),13.2% (inactive),
CC(C)c1ccc(/C=C2\NC(=O)NC2=O)cc1,1.65% (inactive),
CCc1ccccc1NC(=S)Nc1cc(OC)c(NC(=O)C(C)C)cc1OC,3.05% (inactive),
CCN(CC)c1ccc(C(=O)Nn2c(C)nc3ccccc3c2=O)cc1,-3.36% (inactive),
CC(=O)N(C)c1ccc(NC(=O)Nc2cccc3ccccc23)cc1,-9.5% (inactive),
NC(=O)Cn1cc(/C=N\NS(=O)(=O)c2ccccc2)c2ccccc21,0.323% (inactive),
Cc1ccc(C(C(=O)NCC2CCCO2)N(C(=O)c2snc(C(N)=O)c2N)c2ccc(C(C)C)cc2)o1 (stereo unspecified),5.15% (inactive),
Cc1cc(C)c(C(=O)CSc2nc(C)cc(=O)[nH]2)c(C)c1,15.2% (inactive),
O=C(COc1ccc(Cl)cc1Cl)N/N=C/c1ccccn1,24% (inactive),
CCCCC(=O)Nc1c2c(nn1-c1ccc([N+](=O)[O-])cc1)CS(=O)(=O)C2,21.7% (inactive),
